Results taken from PubChem BioAssay (NCATS).
Inconclusive results are not listed. The source made the active and inactive calls. Unless noted, calls come from the whole dose curve; as a rule, active = well fitted curve in either direction with a large enough effect (not every such curve was filed as active); inconclusive = small, poorly fitted or top-dose-only effect, or another doubt; inactive = flat fitted curve, though single readings scatter.

Key:
[1] = target: Lysosomal acid glucosylceramidase (Homo sapiens) (UniProt P04062); assay: Glucocerebrosidase-p2 (AID 348; in the data active = potency below about 10 µM; note: potency is the fitted concentration of half-maximal effect); settings: purified GBA, blue fluorogenic substrate, 40 min
Chain of Lysosomal acid glucosylceramidase (Homo sapiens) (P04062 whole entry, looked up): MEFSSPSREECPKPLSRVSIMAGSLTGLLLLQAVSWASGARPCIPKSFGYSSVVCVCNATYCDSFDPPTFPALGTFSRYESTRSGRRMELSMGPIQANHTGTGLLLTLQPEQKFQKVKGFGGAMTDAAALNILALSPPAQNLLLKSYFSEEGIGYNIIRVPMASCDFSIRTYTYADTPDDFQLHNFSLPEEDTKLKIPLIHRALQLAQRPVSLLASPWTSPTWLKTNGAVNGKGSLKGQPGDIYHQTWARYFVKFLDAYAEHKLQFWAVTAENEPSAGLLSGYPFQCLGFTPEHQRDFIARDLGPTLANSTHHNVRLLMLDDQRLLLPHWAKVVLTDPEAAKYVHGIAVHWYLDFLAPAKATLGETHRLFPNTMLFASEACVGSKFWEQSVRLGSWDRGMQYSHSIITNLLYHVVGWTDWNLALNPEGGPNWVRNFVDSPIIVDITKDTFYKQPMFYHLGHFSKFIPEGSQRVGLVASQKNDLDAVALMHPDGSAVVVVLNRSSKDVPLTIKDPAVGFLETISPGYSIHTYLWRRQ
Method in brief: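 Normal human glucocerebrosidase (0.2 nM) with blue fluorogenic substrate (80 uM final) in citrate/phosphate pH 5.9 with 10mM sodium taurocholate, 0.01% tween-20; 40 min RT, NaOH/glycine stop; fluorescence Ex 365/Em 440; AC50 from a titration from 0.6 nM upwards.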

[2] = AP1 Signaling Pathway (AID 357); settings: ME-180 AP-1-bla reporter, EGF-induced, beta-lactamase ratio, 5 h; at 7.69 µM (top of the series) unless noted;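 note: ME-180 reporter cells stimulated with EGF at its EC50 level; % is set by controls: 0 for no effect and ±100 for the full control effect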
Method in brief: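 Cells are seeded overnight, exposed to compound titrations and an EC50 level of EGF for 5 hours at 37 °C, then loaded with CCF4 dye for 2.5 hours. Beta-lactamase activity under the AP-1 element is read as a blue/green ratio.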

[3] = target: Cytochrome P450 1A2 (Homo sapiens) (UniProt P05177); assay: p450-cyp1a2 (AID 410; calls by dose curve; note: potency is the fitted concentration of half-maximal effect;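 for activity change, negative = inhibition: -100% = full effect of reference inhibitor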); settings: recombinant CYP1A2, luciferin-ME demethylation, luminescence; series mostly up to 57 µM
Chain of Cytochrome P450 1A2 (Homo sapiens) (P05177 whole entry, looked up): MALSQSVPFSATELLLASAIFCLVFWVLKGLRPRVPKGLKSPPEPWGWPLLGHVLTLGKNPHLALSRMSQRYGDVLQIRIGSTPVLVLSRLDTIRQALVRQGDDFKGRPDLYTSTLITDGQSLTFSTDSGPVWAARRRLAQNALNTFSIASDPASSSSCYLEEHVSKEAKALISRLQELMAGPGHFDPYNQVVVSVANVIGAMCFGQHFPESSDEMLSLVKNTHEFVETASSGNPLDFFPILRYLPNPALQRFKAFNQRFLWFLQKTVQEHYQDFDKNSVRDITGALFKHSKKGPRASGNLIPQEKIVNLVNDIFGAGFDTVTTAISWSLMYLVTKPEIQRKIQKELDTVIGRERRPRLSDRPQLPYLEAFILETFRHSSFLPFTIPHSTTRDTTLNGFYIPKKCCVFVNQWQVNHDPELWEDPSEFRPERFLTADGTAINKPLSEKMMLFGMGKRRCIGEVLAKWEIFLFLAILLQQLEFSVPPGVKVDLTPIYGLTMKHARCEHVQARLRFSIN
Method in brief: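 O-Demethylation of luciferin 6' methyl ether by human CYP1A2 is monitored as luciferase luminescence. Substrate sits at Km (100uM); enzyme is 20nM. Values are scaled to 57 uM furafylline as maximal inhibition.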

[4] = Stat Signaling Pathway (AID 446); settings: ME-180 SIE beta-lactamase reporter, IL-6 stimulated, 5 h; at 7.69 µM (top of the series) unless noted;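 note: ME-180 cervical cancer cells given 40 pM IL-6 alongside compound; SIE-controlled beta-lactamase reporter measured as 460/530 nm FRET emission ratio; % is set by controls: 0 for no effect and ±100 for the full control effect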
Method in brief: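 Overnight-plated ME-180 cells bearing a STAT Inducible Element beta-lactamase reporter; 5 h co-exposure to compound and 40 pM IL-6; values normalized to 300 pM IL-6 and 125 nM JAK inhibitor controls.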

[5] = target: Glucocorticoid receptor (Homo sapiens) (UniProt P04150); assay: GR-EFC Redistribution (AID 451; calls by dose curve; note: potency is the fitted concentration of half-maximal effect); settings: CHO-K1 GR-EFC translocation, beta-gal luminescence, 2 h
Chain of Glucocorticoid receptor (Homo sapiens) (P04150 whole entry, looked up, the tested form may be a part): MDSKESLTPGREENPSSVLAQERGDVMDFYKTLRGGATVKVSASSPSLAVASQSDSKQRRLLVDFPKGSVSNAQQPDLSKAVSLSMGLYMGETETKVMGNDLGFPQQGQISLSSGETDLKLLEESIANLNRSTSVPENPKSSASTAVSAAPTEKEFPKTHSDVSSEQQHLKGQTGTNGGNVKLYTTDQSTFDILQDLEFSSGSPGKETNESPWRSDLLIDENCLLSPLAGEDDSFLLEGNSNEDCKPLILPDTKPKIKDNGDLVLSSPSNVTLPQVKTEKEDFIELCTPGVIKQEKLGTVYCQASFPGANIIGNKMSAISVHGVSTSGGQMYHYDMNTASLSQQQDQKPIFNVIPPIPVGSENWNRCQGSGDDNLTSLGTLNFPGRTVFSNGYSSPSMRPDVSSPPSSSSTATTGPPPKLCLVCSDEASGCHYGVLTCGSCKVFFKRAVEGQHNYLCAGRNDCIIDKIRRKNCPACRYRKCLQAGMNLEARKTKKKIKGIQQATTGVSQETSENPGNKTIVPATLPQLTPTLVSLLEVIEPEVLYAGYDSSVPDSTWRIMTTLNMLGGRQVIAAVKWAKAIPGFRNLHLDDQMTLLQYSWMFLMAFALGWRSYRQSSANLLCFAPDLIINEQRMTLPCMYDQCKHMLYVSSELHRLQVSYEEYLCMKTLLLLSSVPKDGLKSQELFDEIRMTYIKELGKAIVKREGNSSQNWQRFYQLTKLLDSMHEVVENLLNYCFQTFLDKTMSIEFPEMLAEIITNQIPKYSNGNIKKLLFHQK
Method in brief: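 CHO-K1 cells stably expressing nuclear-localized β-gal enzyme acceptor and GR fused C-terminally to the enzyme donor fragment; ligand-driven nuclear translocation restores β-gal by complementation. Compounds titrated up to 46 uM final, 2 h at 37 °C; luminescence read.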

[6] = target: Mitogen-activated protein kinase 10 (Mus musculus) (UniProt Q61831); assay: JNK3 AlphaScreen Assay (AID 530); settings: JNK3 lysate, c-Jun phosphorylation; series mostly up to 57.1 µM;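 note: kinase came from lysate of stimulated human HepG2 cells; signal reports phosphorylation of biotinylated GST-cJun 1-79 at Ser73 with 10 µM ATP; % is set by controls: 0 for no effect and ±100 for the full control effect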
Method in brief: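 Phosphorylation of biotinylated GST-cJun(1-79) at Ser73 is measured by AlphaScreen proximity luminescence. Enzyme is JNK3 in HepG2 lysates activated with interleukin-1beta and tumor necrosis factor alpha; ATP is 10 uM final.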

[7] = target: 3',5'-cyclic-AMP phosphodiesterase 4B (Homo sapiens) (UniProt Q07343); assay: qHTS Assay for Inhibitors of PDE-IV (AID 607; active = well fitted activation curve with a large enough effect in the main read-out, with a control signal flat, not every such curve was filed as active; note: % of control where 0% means no effect); settings: HEK293 ACTOne CNG channel cells, membrane potential fluorescence; series mostly up to 22.9 µM
Chain of 3',5'-cyclic-AMP phosphodiesterase 4B (Homo sapiens) (Q07343 whole entry, looked up): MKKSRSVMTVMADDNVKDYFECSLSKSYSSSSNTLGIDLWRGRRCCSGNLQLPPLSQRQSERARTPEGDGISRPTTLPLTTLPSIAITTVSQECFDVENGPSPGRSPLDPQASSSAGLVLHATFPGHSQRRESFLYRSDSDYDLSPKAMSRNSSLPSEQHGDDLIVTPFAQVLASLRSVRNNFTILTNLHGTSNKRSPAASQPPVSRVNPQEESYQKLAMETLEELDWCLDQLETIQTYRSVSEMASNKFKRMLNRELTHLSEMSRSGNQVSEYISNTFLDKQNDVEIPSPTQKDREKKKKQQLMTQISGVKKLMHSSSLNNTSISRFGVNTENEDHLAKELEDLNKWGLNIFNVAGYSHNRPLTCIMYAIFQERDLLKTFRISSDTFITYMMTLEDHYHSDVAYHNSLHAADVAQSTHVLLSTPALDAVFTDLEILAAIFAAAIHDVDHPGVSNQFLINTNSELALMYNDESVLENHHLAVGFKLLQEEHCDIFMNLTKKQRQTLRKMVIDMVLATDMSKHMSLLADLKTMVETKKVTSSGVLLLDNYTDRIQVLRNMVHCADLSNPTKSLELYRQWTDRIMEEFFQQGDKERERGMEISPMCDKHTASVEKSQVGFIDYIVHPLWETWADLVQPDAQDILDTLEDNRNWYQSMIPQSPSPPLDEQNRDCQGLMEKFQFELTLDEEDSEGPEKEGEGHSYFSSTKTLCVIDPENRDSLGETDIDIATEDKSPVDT
Method in brief: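 Live HEK293 cells with a modified cyclic nucleotide-gated (CNG) channel report intracellular cAMP via membrane-potential dye fluorescence (ex 535/em 590 nm). Endogenous PDE-IV was targeted. Compounds were tested at up to 22.9 uM final; RO 20-1724 100 uM served as control.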

[8] = Primary qHTS for small molecule stabilizers of the endoplasmic reticulum resident proteome: Secreted ER Calcium Modulated Protein (SERCaMP) assay (AID 1508630; active = well fitted curve in the direction sought with a large enough effect; an effect the other way counts as inactive or inconclusive; note: % is set by controls: 0 for no effect and ±100 for the full control effect); settings: SH-SY5Y GLuc-SERCaMP (Gaussia luciferase released on ER calcium loss) secretion, thapsigargin, luminescence; series mostly up to 38.4 µM
Method in brief: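 The SH-SY5Y reporter protocol was run at 3 concentrations up to 38.3 uM (primary) or 11 concentrations (follow-up): 16 h compound, 100 nM thapsigargin for 4 h, then extracellular luciferase luminescence.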

[9] = target: Glucocorticoid receptor (Homo sapiens) (UniProt P04150); assay: GR-GFP Redistribution (AID 450;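 active = compounds whose dose series gives a full or clear partial fitted curve of increased nuclear translocation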; note: potency is the fitted concentration of half-maximal effect); settings: U2OS GR-GFP nuclear translocation, laser cytometry, 2 h
[10] = target: Cytochrome P450 2C9 (Homo sapiens) (UniProt P11712); assay: qHTS Assay for Inhibitors and Substrates of Cytochrome P450 2C9 (AID 883; active = well fitted curve in the direction sought with a large enough effect; an effect the other way counts as inactive or inconclusive; note: potency is the fitted concentration of half-maximal effect; nearly all actives have a fitted effect of over 60% in size); settings: recombinant CYP2C9, luciferin-H luminescence, 60 min; series mostly up to 57.1 µM
Method in brief: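 Human CYP2C9 (10nM) hydroxylated Luciferin-H (100uM, at its KM) to luciferin in 25mM KPO4. Compound was preincubated 10 min at 37C, then NADPH regeneration started a 60 min reaction at 37C. Luminescence was read after detection reagent, normalized to 57uM sulphaphenazole.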

[11] = target: Cytochrome P450 3A4 (Homo sapiens) (UniProt P08684); assay: qHTS Assay for Inhibitors and Substrates of Cytochrome P450 3A4 (AID 884; active = well fitted curve in the direction sought with a large enough effect; an effect the other way counts as inactive or inconclusive; note: potency is the fitted concentration of half-maximal effect; nearly all actives have a fitted effect of over 50% in size); settings: recombinant CYP3A4, Luciferin-PPXE luminescence; series mostly up to 57.1 µM
Chain of Cytochrome P450 3A4 (Homo sapiens) (P08684 whole entry, looked up): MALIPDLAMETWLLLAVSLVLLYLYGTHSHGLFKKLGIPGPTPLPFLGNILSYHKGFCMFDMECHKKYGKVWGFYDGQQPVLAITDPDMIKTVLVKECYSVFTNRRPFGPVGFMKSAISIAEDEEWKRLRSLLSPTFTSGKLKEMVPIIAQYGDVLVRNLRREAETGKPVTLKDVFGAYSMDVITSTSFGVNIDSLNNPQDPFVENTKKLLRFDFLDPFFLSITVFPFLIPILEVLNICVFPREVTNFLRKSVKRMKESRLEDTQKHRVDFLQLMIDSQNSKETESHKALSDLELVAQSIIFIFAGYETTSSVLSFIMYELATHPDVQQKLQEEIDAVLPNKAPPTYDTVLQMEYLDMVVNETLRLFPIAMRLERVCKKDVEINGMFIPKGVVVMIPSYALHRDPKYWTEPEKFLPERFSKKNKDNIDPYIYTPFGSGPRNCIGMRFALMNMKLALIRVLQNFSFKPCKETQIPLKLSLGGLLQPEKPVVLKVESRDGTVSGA
Method in brief: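 Luminescent readout of luciferin produced by CYP3A4 (20 nM) dealkylation of Luciferin-PPXE, 25 uM (its KM). NADPH-driven reaction ran 60 min at RT after 10 min compound preincubation; data scaled to 57 uM ketoconazole as 100% inhibition.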

[12] = target: Cytochrome P450 3A4 (Homo sapiens) (UniProt P08684); assay: qHTS Assay for Activators of Cytochrome P450 3A4 (AID 885; active = well fitted curve in the direction sought with a large enough effect; an effect the other way counts as inactive or inconclusive; note: nearly all actives have a fitted effect of over 65% in size); settings: recombinant CYP3A4, Luciferin-PPXE luminescence, 60 min; series mostly up to 57.1 µM
Method in brief: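 Using 20nM recombinant human CYP3A4 in potassium phosphate (200mM), substrate Luciferin-PPXE at 25uM, luminescent luciferin detection followed a 60-min RT NADPH reaction; data scaled to 57 uM ketoconazole.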

[13] = target: Cytochrome P450 2C19 (Homo sapiens) (UniProt P33261); assay: qHTS Assay for Inhibitors and Substrates of Cytochrome P450 2C19 (AID 899; active = well fitted curve in the direction sought with a large enough effect; an effect the other way counts as inactive or inconclusive; note: potency is the fitted concentration of half-maximal effect; nearly all actives have a fitted effect of over 60% in size); settings: recombinant CYP2C19, luciferin-H EGE luminescence; series mostly up to 57.1 µM
Chain of Cytochrome P450 2C19 (Homo sapiens) (P33261 whole entry, looked up): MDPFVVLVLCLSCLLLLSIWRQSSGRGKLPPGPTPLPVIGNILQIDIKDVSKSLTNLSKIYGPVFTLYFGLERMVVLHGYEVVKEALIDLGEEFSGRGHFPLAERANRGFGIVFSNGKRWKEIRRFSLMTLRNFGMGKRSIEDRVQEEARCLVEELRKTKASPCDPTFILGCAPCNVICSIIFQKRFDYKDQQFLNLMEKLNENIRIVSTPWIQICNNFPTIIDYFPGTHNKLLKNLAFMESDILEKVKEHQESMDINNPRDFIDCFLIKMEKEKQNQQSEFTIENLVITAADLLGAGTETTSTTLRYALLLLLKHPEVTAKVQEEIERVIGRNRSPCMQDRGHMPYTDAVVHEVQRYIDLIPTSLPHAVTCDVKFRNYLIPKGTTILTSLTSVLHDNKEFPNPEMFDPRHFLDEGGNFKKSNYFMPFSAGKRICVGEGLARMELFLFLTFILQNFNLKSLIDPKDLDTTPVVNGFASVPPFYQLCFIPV
Method in brief: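 Human CYP2C19 (5nM) with Luciferin-H EGE at 10uM (its KM) in 50mM KPO4 was preincubated with compound for 10 min at 37C. NADPH regeneration started a 60 min 37C reaction. Luciferin was read by luminescence, normalized to 57uM ketoconazole.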

[14] = target: Cytochrome P450 2D6 (Homo sapiens) (UniProt P10635); assay: qHTS Assay for Inhibitors and Substrates of Cytochrome P450 2D6 (AID 891; active = well fitted curve in the direction sought with a large enough effect; an effect the other way counts as inactive or inconclusive; note: potency is the fitted concentration of half-maximal effect; nearly all actives have a fitted effect of over 60% in size); settings: recombinant CYP2D6, luciferin-ME EGE luminescence; series mostly up to 57.1 µM
Chain of Cytochrome P450 2D6 (Homo sapiens) (P10635 whole entry, looked up): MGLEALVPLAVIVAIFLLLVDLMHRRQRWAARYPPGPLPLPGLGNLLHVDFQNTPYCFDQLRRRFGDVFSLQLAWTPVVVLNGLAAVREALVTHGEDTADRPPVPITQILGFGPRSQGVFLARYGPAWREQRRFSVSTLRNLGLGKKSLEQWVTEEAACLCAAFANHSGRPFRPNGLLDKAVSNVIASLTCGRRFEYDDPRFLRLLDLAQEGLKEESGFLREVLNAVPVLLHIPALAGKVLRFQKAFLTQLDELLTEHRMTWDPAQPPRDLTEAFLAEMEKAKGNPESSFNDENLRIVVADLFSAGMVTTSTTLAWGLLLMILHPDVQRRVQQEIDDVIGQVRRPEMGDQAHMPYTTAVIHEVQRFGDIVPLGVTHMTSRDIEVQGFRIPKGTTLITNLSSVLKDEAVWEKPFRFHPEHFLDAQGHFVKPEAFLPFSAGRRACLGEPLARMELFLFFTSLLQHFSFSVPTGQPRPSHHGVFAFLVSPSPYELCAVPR
Method in brief: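 Luminescent read-out of luciferin formed by 5 nM human CYP2D6 demethylating 30 uM Luciferin-ME EGE (Km level) over 60 min at room temperature after NADPH regeneration addition. Data normalized to full inhibition by 1.43 uM quinidine.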

[15] = Confirmation and Secondary Assay for Modulators of Hemoglobin Beta Chain Splicing at IVS2 654 locus (AID 910; active = well fitted curve in the direction sought with a large enough effect; an effect the other way counts as inactive or inconclusive;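 note: per-well total GFP intensity by laser scanning cytometry after 2-day treatment; % of control where 0% means no effect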); settings: HeLa EGFP-654 splicing reporter, GFP fluorescence, 48 h; series mostly up to 38.3 µM
Method in brief: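 HeLa cells stably carrying EGFP interrupted by mutant beta-globin IVS2-654 intron (CMV-driven) were treated with compound for 2 days at 37C; corrected splicing was scored as total peak GFP intensity per well (488 nm excitation, 500-520 nm emission).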

[16] = target: Ubiquitin carboxyl-terminal hydrolase 1 (Homo sapiens) (UniProt O94782); assay: Inhibitors of USP1/UAF1: Pilot qHTS (AID 504865; active = well fitted curve in the direction sought with a large enough effect; an effect the other way counts as inactive or inconclusive;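 note: rhodamine fluorescence freed from ubiquitin-rhodamine substrate followed over time; top concentration of the series differs between compounds; % is set by controls: 0 for no effect and ±100 for the full control effect; nearly all actives have a fitted effect of over 35% in size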); settings: purified USP1/UAF1, Ub-rhodamine cleavage fluorescence; series mostly up to 54.9 µM
Chain of Ubiquitin carboxyl-terminal hydrolase 1 (Homo sapiens) (O94782 whole entry, looked up): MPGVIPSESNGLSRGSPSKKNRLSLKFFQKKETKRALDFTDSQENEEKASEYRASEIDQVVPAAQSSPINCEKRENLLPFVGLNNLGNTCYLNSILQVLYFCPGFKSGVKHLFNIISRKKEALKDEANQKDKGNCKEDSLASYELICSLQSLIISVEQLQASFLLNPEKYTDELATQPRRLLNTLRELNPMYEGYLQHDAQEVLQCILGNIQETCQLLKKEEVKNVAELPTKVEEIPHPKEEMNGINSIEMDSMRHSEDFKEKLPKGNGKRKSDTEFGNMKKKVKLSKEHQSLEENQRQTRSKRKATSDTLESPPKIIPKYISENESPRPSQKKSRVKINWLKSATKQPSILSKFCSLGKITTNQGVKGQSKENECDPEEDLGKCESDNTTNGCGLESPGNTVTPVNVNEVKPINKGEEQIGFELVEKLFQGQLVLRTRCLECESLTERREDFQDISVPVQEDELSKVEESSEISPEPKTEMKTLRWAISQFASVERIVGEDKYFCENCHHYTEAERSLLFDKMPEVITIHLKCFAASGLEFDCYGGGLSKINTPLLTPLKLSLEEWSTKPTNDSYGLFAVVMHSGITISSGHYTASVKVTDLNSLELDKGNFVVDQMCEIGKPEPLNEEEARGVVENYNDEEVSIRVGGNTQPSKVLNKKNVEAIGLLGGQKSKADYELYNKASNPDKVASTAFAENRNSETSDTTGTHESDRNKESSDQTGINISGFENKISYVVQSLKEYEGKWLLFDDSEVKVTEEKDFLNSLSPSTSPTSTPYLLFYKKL
Method in brief: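 USP1/UAF1 complex at 1 nM preincubated 15 min at room temperature with compound, then Ub-Rho substrate added at 150 nM final. Fluorescence (480/540 nm) read kinetically in 50 mM HEPES pH 7.8, 0.5 mM EDTA, 1 mM TCEP, 0.1 mg/ml BSA, 0.01% Tween-20.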

[17] = NFAT Signaling Pathway (AID 444); settings: Jurkat NFAT-bla M1, carbachol, beta-lactamase ratio, 5 h; at 7.69 µM (top of the series) unless noted
Method in brief: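 Jurkat cells carrying an NFAT-driven β-lactamase reporter and co-transfected muscarinic M1 receptor were treated with compound plus carbachol (1 uM final, an EC50 level) for 5 h at 37 °C. CCF4 loading followed for 1 h at RT; 460/530 nm ratio gave %activity.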

[18] = qHTS Assay for Identification of Small Molecule Agonists for Hypoxia Response Element Signaling Pathway (AID 914; active = well fitted activation curve with a large enough effect in the signal ratio, with a control signal flat, not every such curve was filed as active; the % refers to the signal ratio; note: % of control where 0% means no effect); settings: ME-180 (cervical carcinoma) HRE-bla reporter, beta-lactamase ratio, CoCl2, 17 h; activation: stronger effect = higher value
Method in brief: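 Cells were plated overnight, pin-dosed with compound in a titration series, co-stimulated with EC50 CoCl2 and incubated 17 hours at 37 degrees Celsius. CCF4 substrate was then loaded, and AC50 values came from the 460nm/530nm ratio.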

Cn1cccc1C(=O)N1CCC2(CC1)CCN(c1ccccn1)CC2
inactive: Potency [1] > 11.4 µM | activity change, negative = inhibition [2] -0.389% | activity, negative = inhibition [4] -4.58% | Potency [5] > 46 µM | Potency [6] | Potency [7] | outcome [8]
active: Potency [3] 15.8 µM

COc1ccccc1CCn1c(=O)c(-c2ccc(Cl)cc2)nc2cncnc21
inactive: Potency [1] > 11.4 µM | activity change, negative = inhibition [2] 10.2% | activity, negative = inhibition [4] 6.76% | Potency [9] > 9.22 µM | Potency [5] > 46 µM | Potency [6] | Potency [7] | Potency [12] | outcome [8]
active: Potency [3] 0.631 µM | Potency [10] 3.98 µM | Potency [11] 3.98 µM | Potency [13] 0.398 µM

COc1ccc(CNc2ncncc2-c2ccc3c(c2)OCO3)c(OC)c1
inactive: Potency [1] > 11.4 µM | activity change, negative = inhibition [2] 11.1% | activity, negative = inhibition [4] -6.57% | Potency [9] > 46 µM | Potency [5] > 46 µM | Potency [6] | Potency [12] | Potency [15] | Potency [16] | outcome [8]
active: Potency [3] 0.501 µM | Potency [11] 0.126 µM | Potency [14] 0.794 µM

O=C(c1ccncc1)N1CCC2(CC1)CCN(c1ncccn1)CC2
inactive: Potency [1] > 11.4 µM | activity change, negative = inhibition [2] -2.2% | activity change, negative = inhibition [17] 11.7% | Potency [5] > 46 µM | Potency [6] | Potency [7] | outcome [8]
active: Potency [3] 20 µM | Potency [13] 2.51 µM

Clc1ccccc1-c1cc(NCc2cccnc2)ncn1
inactive: Potency [1] > 11.4 µM | activity change, negative = inhibition [2] -5.3% | activity, negative = inhibition [4] 6.36% | Potency [9] > 46 µM | Potency [5] > 46 µM | Potency [6] | Potency [7] | Potency [12] | Potency [16] | outcome [8]
active: Potency [3] 3.16 µM

O=C(c1csnn1)N1CCC2(CC1)CCN(c1ccccn1)CC2
active: Potency [3] 25.1 µM
inactive: Potency [1] > 11.4 µM | activity change, negative = inhibition [2] 15.4% | activity, negative = inhibition [4] 4.86% | Potency [5] > 46 µM | Potency [6] | Potency [7] | outcome [8]

N#Cc1cccc(NC(=O)N2CCCC3(CCN(C(=O)c4csnn4)CC3)C2)c1
inactive: Potency [1] > 11.4 µM | activity change, negative = inhibition [2] 6.7% | Potency [3] | activity, negative = inhibition [4] -0.264% | Potency [5] > 46 µM | Potency [6] | Potency [7] | Potency [12] | activation [18] -5.53% | outcome [8]

O=C(c1ccco1)N1CCC2(CCCN(Cc3ccncc3)C2)CC1
inactive: Potency [1] > 11.4 µM | activity change, negative = inhibition [2] -1.32% | activity, negative = inhibition [4] -14.4% | Potency [5] > 46 µM | Potency [6] | Potency [7] | Potency [12] | outcome [8]
active: Potency [3] 15.8 µM | Potency [11] 5.01 µM | Potency [14] 3.16 µM

O=C(c1ccco1)N1CCC2(CCCN(Cc3ccccc3)C2)CC1
inactive: Potency [1] > 11.4 µM | activity change, negative = inhibition [2] -8.21% | Potency [3] | activity, negative = inhibition [4] 10.9% | Potency [5] > 46 µM | Potency [6] | Potency [7] | Potency [12] | activation [18] 3.78% | outcome [8]

N#Cc1cccc(NC(=O)N2CCCC3(CCN(C(=O)c4cccc(F)c4)CC3)C2)c1
inactive: Potency [1] > 11.4 µM | activity change, negative = inhibition [2] -6.98% | activity, negative = inhibition [4] -4.33% | Potency [5] > 46 µM | Potency [6] | Potency [7] | Potency [12] | outcome [8]
active: Potency [3] 12.6 µM

O=C(c1csnn1)N1CCC[C@@]2(CCN(c3ccncc3)C2)C1
inactive: Potency [1] > 11.4 µM | activity change, negative = inhibition [2] 13.9% | Potency [3] | activity, negative = inhibition [4] 8.6% | Potency [5] > 46 µM | Potency [6] | Potency [7] | outcome [8]

Cc1cnc(CNc2nc(-c3ccc(C(=O)N(C)C)cc3)nc3ccccc23)cn1
inactive: Potency [1] > 11.4 µM | activity change, negative = inhibition [2] -29.1% | activity, negative = inhibition [4] -7.91% | Potency [9] > 46 µM | Potency [5] > 46 µM | Potency [6] | Potency [7] | Potency [12] | Potency [15] | Potency [16] | outcome [8]
active: Potency [3] 25.1 µM

Cn1c(=O)c(-c2ccc(F)cc2)nc2cncnc21
active: Potency [3] 0.158 µM
inactive: Potency [1] > 11.4 µM | activity change, negative = inhibition [2] -16.1% | activity, negative = inhibition [4] -0.562% | Potency [9] > 9.22 µM | Potency [5] > 46 µM | Potency [6] | Potency [7] | Potency [12] | outcome [8]

CC(=O)N1CCC[C@@]2(CCN(c3ccccc3)C2)C1
inactive: Potency [1] > 11.4 µM | activity change, negative = inhibition [2] -11% | Potency [3] | activity, negative = inhibition [4] -6.46% | Potency [5] > 46 µM | Potency [6] | Potency [7] | Potency [12] | outcome [8]

O=C(c1cc(C(F)(F)F)cc(C(F)(F)F)c1)N1CCC2(CCCN(Cc3ccncc3)C2)CC1
inactive: Potency [1] > 11.4 µM | activity change, negative = inhibition [2] 7.96% | Potency [3] | activity, negative = inhibition [4] -3.11% | Potency [5] > 46 µM | Potency [6] | Potency [7] | Potency [12] | outcome [8]
